Compounds with a hit are over-represented: about 5.2% of the library has one in this group of screens.
SKN-1 inh: inhibitors of C. elegans SKN-1; C. elegans VP596 Pgst-4::GFP/RFP ratio, acrylamide-induced, 24 h; inhibition, % at 21.8 µM; 0.49% of 360,000 active; AID 624304;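 active means interference check ratio from 0.5 to 1.5 plus GFP to RFP signal ratio inhibition reaching or exceeding a fixed threshold, cut at about 30% in these data, passing the limit was not always enough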
NadD block: blocks S. aureus nicotinate mononucleotide adenylyltransferase | purified NadD enzyme, colorimetric absorbance read-out | inhibition, % at 20 µM | 0.78% of 360,000 active | AID 602399; in the data active means inhibition above about 26%
esBAF inh: inhibitors of esBAF chromatin remodeling in mouse ES cells; reporter increase, % at 12.5 µM; Bmi1-luciferase knock-in reporter, 24 h; 100% = twice the neutral-well signal; 2% of 350,000 active; in the data active means activation above about 40%;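 further: 0% = median of the plate's neutral control wells and 100% = double that signal; a rise in the Bmi1 reporter signal indicates esBAF inhibition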
Vif inh: blocks HIV Vif function; HEK293T cells, Vif self-association by quenched fluorescence, imaging, 24 h; inhibition, % at 7.49 µM; 0.35% of 340,000 active; AID 602346; in the data active means inhibition above about 50%, passing the limit was not always enough
NR3A LBD binder: NR3A (human) ligand-binding domain modulation; 2.5% of 340,000 active; Tm shift relative to glycine control, % at 25 µM; NR3A LBD differential scanning fluorimetry, Tm shift; 0% = protein alone, 100% = glycine-bound protein;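 active means melting temperature shift of at least 10% of the positive control shift, at one fixed dose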
SMARCA2 act: increases SMARCA2 function in MMTV reporter cells; MG213 cells, MMTV-luciferase reporter, dexamethasone, overnight; activation, % at 9.1 µM; 1% of 370,000 active; in the data active means activation above about 7.8%;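 further: 0% = vehicle wells and 100% = reference activator wells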
* marks the source's active call; other numbers are inactive results; i = inactive; ? = inconclusive; · = not tested or not shown.

SMILES	SKN-1 inh	NadD block	esBAF inh	Vif inh	NR3A LBD binder	SMARCA2 act
Cc1ccc(S(=O)(=O)N[C@@H]2C=C[C@H](CC(=O)NCc3ccncn3)O[C@H]2CO)cc1	·	·	6.8	·	·	·
CCOC(=O)C1CCCN(C(=O)c2cc(COc3ccc(C)nc3)on2)C1 (stereo not given)	0.8	-4.2	26.9	-2.0	0.7	-1.6
CCCC(=O)Nc1ccc2c(c1)C(=O)N(C)C[C@H](OC)[C@H](C)CN(C(=O)CN(C)C)[C@@H](C)CO2	·	·	-1.6	·	·	·
C[C@@H]1CN([C@H](C)CO)C(=O)c2cccc(NC(=O)c3ccc(-c4nccs4)cc3)c2O[C@H]1CN(C)C(=O)Nc1ccc(C(F)(F)F)cc1	·	·	1.5	·	·	·
Cc1ccc2c(COC(=O)c3ccccc3OC(F)F)cc(=O)oc2c1	-27.5	-1.2	48.3*	52.4*	0.5	3.8
COc1ccccc1C(O)Cc1nc2ccccc2n1C (stereo not given)	13.7	-1.0	48.3*	1.9	-1.1	1.7
O=C1CS(=O)(=O)N(Cc2cccc(F)c2)c2ccc(Br)cc21	11.7	-4.8	5.2	-2.2	-11.8	-0.7
CN(C)CCNc1nc2sc3c(c2c(=O)n1Cc1ccccc1)CCCCC3	12.2	-12.1	-3.5	-3.0	-0.2	-3.6
C[C@@H]1CN([C@@H](C)CO)C(=O)c2cc(NS(=O)(=O)c3ccc(F)cc3)ccc2O[C@@H](C)CCCCO[C@@H]1CN(C)C(=O)Cc1ccccc1	·	·	-1.5	·	·	·
Cc1ccc(NS(=O)(=O)c2ccc(NC(=O)CN(c3cc([N+](=O)[O-])ccc3C)S(C)(=O)=O)cc2)c(C)c1	7.8	13.7	·	-4.4	13.0*	-1.5
COc1cc2c3nnc(-c4ccc(F)cc4)c-3cn(Cc3ccccc3)c2cc1OC	-30.6	8.7	21.7	i	-24.1	18.6*
O=C(C[C@@H]1C[C@H]2c3cc(NS(=O)(=O)c4ccc(F)cc4)ccc3O[C@H]2[C@H](CO)O1)NCc1ccc(Cl)cc1	·	·	-27.3	·	·	·
O=C(Cn1c2c(sc1=O)C1c3ccccc3OCC1CS2)Nc1ccc(Cl)c(Cl)c1 (stereo not given)	-2.2	12.1	·	-2.2	23.6*	4.7
CC(=O)Nc1ccc(NC(=O)CSc2ccc(-c3ccc(-n4ccnc4)cc3)nn2)cc1	-1.3	-2.3	-3.4	7.9	16.8*	0.1
C[C@@H]1CN([C@@H](C)CO)C(=O)c2cc(NC(=O)c3ccncc3)ccc2O[C@@H](C)CCCCO[C@@H]1CN(C)S(=O)(=O)c1ccc(F)cc1	·	·	-7.6	·	·	·
C=C(C)CN(CC)C(=O)CSc1nc2ncc(Cl)cc2[nH]1	-8.3	-1.1	-0.8	-0.6	0.7	2.2
O=C(Cc1nc(=O)c2ccccc2s1)Nc1ccccc1	9.9	7.4	62.1*	-0.7	18.0*	6.3
Cc1ccc(C)c(N2CCN(S(=O)(=O)c3ccc4c(c3)NC(=O)CO4)CC2)c1	-10.2	4.4	-0.6	-1.5	11.0*	0.5
CC(=O)Nc1ccc(C=NNc2ccc([N+](=O)[O-])cc2S(=O)(=O)Nc2ccccc2C(=O)O)cc1	4.2	14.2	1.1	8.0	29.0*	-3.6
NNC(=O)C=C1CCN(c2ncc(C(F)(F)F)cc2Cl)CC1	18.8	2.2	2.1	5.8	-2.1	-1.9
CCC1CSC(Nc2ccc(C(=O)/C=C/c3ccc(Oc4ccccc4)cc3)cc2)=N1 (stereo not given)	15.3	14.2	·	-11.5	-18.8	-2.5
COc1ccc2sc(NCc3ccccc3)nc2c1	9.2	4.1	98.9*	-3.9	2.1	1.9
CC(C)c1ccc(NC(=O)c2snc3ccc(Cl)cc23)cc1	6.8	-1.6	?	-7.3	10.1*	3.9
C[C@H](CO)N1C[C@H](C)[C@@H](CN(C)C(=O)Nc2ccccc2)OCCCC[C@H](C)Oc2ccc(NC(=O)Nc3ccc4c(c3)OCO4)cc2C1=O	·	·	37.4	·	·	·
COc1cccc2sc(Nc3nc4ccc(NC(C)=O)cc4s3)nc12	5.9	13.0	47.7*	-7.7	30.6*	5.3
SMILES	SKN-1 inh	NadD block	esBAF inh	Vif inh	NR3A LBD binder	SMARCA2 act
CC(=O)Nc1ccc2nc(NC(=O)COc3ccc(C)cc3)sc2c1	-21.8	-7.7	·	-1.4	-0.6	-1.4
O=C(Nc1nc(-c2ccccc2)cs1)c1ccc(=O)[nH]c1	15.1	-3.3	·	1.0	-2.2	-0.3
COc1ccc(NC(=S)Nc2cccnc2)c(OC)c1	5.5	-7.9	-13.6	16.5	0.5	3.3
COc1cc(Cl)ccc1OCc1cc(C(=O)NCC(C)c2ccccc2)no1 (stereo not given)	6.4	-13.9	5.5	-4.0	2.9	-1.8
O=C(Nc1nnc(-c2cccs2)s1)c1cccc(F)c1	24.3	-6.2	60.0*	-4.7	-7.1	6.2
COc1ccccc1NS(=O)(=O)c1ccccc1C#N	8.4	2.1	6.1	-7.9	0.3	-2.2
C[C@@H]1CN([C@H](C)CO)C(=O)c2cc(NC(=O)CCC(F)(F)F)ccc2O[C@@H]1CN(C)S(=O)(=O)c1ccccc1	·	·	-0.7	·	·	·
CNC(=O)C[C@H]1CC[C@H]2[C@@H](COc3ccc(NC(=O)c4ccc(F)c(F)c4)cc3C(=O)N2C)O1	·	·	-2.4	·	·	·
Cc1ccc(S(=O)(=O)Nc2cccc3c2O[C@@H](CN(C)C(=O)Nc2ccc(C(F)(F)F)cc2)[C@H](C)CN([C@H](C)CO)C3=O)cc1	·	·	-0.3	·	·	·
Cc1ccc(NS(=O)(=O)c2ccc(NC(=O)CSc3ccc(Cl)cc3)cc2)c(C)c1	17.0	4.5	0.5	-3.1	22.6*	-4.0
CN1CCN(C(=O)C[C@H]2CC[C@@H](NC(=O)Cc3ccccn3)[C@@H](CO)O2)CC1	·	·	0.3	·	·	·
COCC#Cc1cnc2c(c1)C(=O)N([C@@H](C)CO)C[C@@H](C)[C@H](CN(C)Cc1ccc(F)cc1)O2	·	·	-2.8	·	·	·
Oc1ccc(N=Nc2n[nH]c(-c3ccc(Cl)cc3)n2)cc1	8.6	-2.9	5.0	4.4	23.7*	1.8
N/C(Cc1cccs1)=N\OC(=O)COc1ccc(Br)cc1Cl	4.8	-2.8	16.4	-0.8	-9.7	7.7
COc1ccc(Cl)cc1Nc1ncnc2sc(C)c(S(=O)(=O)N3CCC(C)CC3)c12	-11.5	10.5	·	0.0	10.4*	-1.3
COCC(=O)Nc1ccc2c(c1)C(=O)N(C)C[C@H](OC)[C@H](C)CN(C(=O)c1cnccn1)[C@@H](C)CO2	·	·	5.2	·	·	·
COc1ccc(/C=C2/SC(=S)N(c3ccc(S(=O)(=O)Nc4nccs4)cc3)C2=O)cc1	8.2	56.0*	·	-2.5	6.9	-4.0
NC(=S)NNC(=O)/C(=C/c1ccc(Br)cc1)NC(=O)c1ccccc1	-5.3	1.5	-0.9	-9.4	13.1*	-0.3
Cc1ccc(NC(=O)C2CCCN(c3ncccn3)C2)c(C)c1 (stereo not given)	9.5	0.3	50.6*	-0.7	-2.9	2.2
O=C(CSc1nc(=O)[nH]c2c1CCCC2)Nc1cc(C(F)(F)F)cc(C(F)(F)F)c1	6.4	19.3	2.0	8.6	10.3*	3.2
Cc1ccccc1Oc1nc2c(C)cccn2c(=O)c1/C=C(\C#N)C(=O)Nc1c(C)n(C)n(-c2ccccc2)c1=O	0.2	12.4	·	124.1*	-1.0	-1.3
CC(C)(C)N1CC(COc2ccccc2)OC1=O (stereo not given)	7.9	1.1	61.7*	1.4	-0.2	-1.4
C(=N\Nc1nnnn1-c1ccccc1)/c1ccncc1	-1.8	1.1	·	-1.3	1.0	-1.4
O=[N+]([O-])c1cccc(N/N=C/c2cc([N+](=O)[O-])ccc2O)c1	-2.9	6.0	·	-0.3	31.1*	4.2
CCOc1ncccc1C(=O)OCc1ccccc1	-3.0	-5.4	-1.7	51.2*	0.4	2.0

Assay outcomes from PubChem BioAssay.
